Results taken from PubChem BioAssay AID602325 (NMMLSC, 2012).
This is one part of the list. Values without a mark were called inactive. The source made the active and inactive calls. Cut-off read from the data, not from the text of the source: active = inhibition above about 24%; inactive = the rest.

These compounds were tested on Botulinum neurotoxin type A light chain protease [Clostridium botulinum A str. ATCC 3502] (assay: inhibition of botulinum toxin A LC protease – biochemical, flow cytometry, cherry pick 2, confirmation (AID 602325)). Settings: multiplex microsphere protease cleavage assay, at 10 µM, active compounds read high.

O=C(CN1CCN(c2ccccc2O)CC1)NC(=O)NCc1ccccc1 was tested. Which inhibition did it give?
Its inhibition is 1.6%.

Which inhibition does the source give for CC(=O)OCCN(CCCn1c(-c2ccncc2)nc2ccccc21)c1nc(-c2ccc(C)cc2)cs1 here?
The inhibition was 1.8%.

With Cc1cc2ccccc2n1CCNC(=O)COc1ccc2ccccc2c1 as the compound, how does the inhibition read?
The inhibition was 5.2%.

How did the inhibition turn out when Cc1ccc(CNC(=O)c2cccc3c2C(=O)c2ccc(N4CCC(C)CC4)cc2S3(=O)=O)cc1 was run?
Its inhibition is 8.9%.

With Cc1cc2cc(CNC(=O)c3ccc(S(=O)(=O)N4CCOCC4)cc3)ccc2[nH]1 as the compound, how does the inhibition read?
Its inhibition is 3.8%.

With O=C(OCC(=O)c1c[nH]c2ccccc12)c1cccc(O)c1 as the compound, how does the inhibition read?
The inhibition was 1.5%.

How did the inhibition turn out when COc1ccc(-c2cc3c(c4c2ccn4C)C2CCC3C2)cn1 (stereo not drawn) was run?
The inhibition was 25.2% (active).

For CCOc1ncccc1C(=O)OCC(=O)c1c[nH]c2ccccc12, which inhibition is on record?
The inhibition was 9.5%.
